PubChem BioAssay AID1851 (National Center for Advancing Translational Sciences (NCATS), 2009)
“And” between values parts separate entries of the source, which are not always exact repeats. Equal values may be shown once. About 5,800 (36%) of roughly 16,000 compounds were called active. Another 23% or so got no clear call; they are omitted. Some of the results follow. Values without a mark were called inactive. Calls follow the shape of the dose curve; as a rule, active = well fitted curve in the direction sought with a large enough effect; inconclusive = small, poorly fitted or top-dose-only effect, or effect the other way; inactive = no such curve, though single readings can be large or run the other way.

target: Cytochrome P450 2C19 (Homo sapiens) (UniProt P33261); assay: Cytochrome panel assay with activity outcomes; conditions: recombinant CYP, pro-luciferin dealkylation, luminescence, p450-cyp2c19; series mostly up to 57.1 µM
Sequence (P33261 whole entry, looked up): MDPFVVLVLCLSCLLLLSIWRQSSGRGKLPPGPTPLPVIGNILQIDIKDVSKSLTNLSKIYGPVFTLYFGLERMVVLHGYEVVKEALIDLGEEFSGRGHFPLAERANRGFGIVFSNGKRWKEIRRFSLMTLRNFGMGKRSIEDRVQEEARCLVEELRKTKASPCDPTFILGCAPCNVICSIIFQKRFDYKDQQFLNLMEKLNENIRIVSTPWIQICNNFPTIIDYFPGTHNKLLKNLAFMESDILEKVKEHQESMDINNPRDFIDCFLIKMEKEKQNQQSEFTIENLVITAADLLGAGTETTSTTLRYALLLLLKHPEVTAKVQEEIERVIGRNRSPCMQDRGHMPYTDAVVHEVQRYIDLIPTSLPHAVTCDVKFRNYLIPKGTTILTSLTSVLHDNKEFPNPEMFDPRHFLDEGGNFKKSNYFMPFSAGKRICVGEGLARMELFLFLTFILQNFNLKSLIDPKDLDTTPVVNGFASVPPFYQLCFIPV
% is scaled to controls: 0 for no effect and ±100 for the full control effect.

Structure (SMILES) | AC50 | activity, negative = inhibition
O=[N+]([O-])c1ccc(C2=Nn3c(nnc3-c3ccc(Cl)cc3)SC2)o1 | 2.51 µM (active) | 
COc1ccc(CNc2ncnc3ccc(-c4ccccc4C#N)cc23)c(OC)c1 | inactive | 
Cc1nc([N+](=O)[O-])c(N2CCN(C)CC2)n1Cc1ccccc1 | inactive | 
COc1ccc(-c2nc3cnc(Oc4cccc(Cl)c4)nc3n(C[C@H]3CCCO3)c2=O)cc1 | inactive | 
Cc1cc(Cl)nc(NC(=O)CSc2ccc(Cl)cc2)n1 |  | 34.4% [at 11.4 µM]
Cc1ccc(C)c(-c2cc(C(=O)Nc3nccs3)c3ccccc3n2)c1 | 10 µM (active) | 
Cc1cccc(C)c1NC(=O)Nc1ccc(S(N)(=O)=O)cc1 |  | 23.1% [at 11.4 µM]
CCCN(C/C=C\I)[C@@H]1CCc2cccc(O)c2C1 | inactive | 
CCOc1ccc(OCC)c(-c2c(=O)n(OCc3ccccc3C(=O)OC)c3ccccc3[n+]2[O-])c1 | 4.47 µM (active) | 
O=C1C(Cc2ccccc2)SC(=Nc2ccccc2)N1c1ccccc1 (stereo unspecified) | 3.16 µM (active) | 
CCCCCCCCCCCCCCC[C@H](O)[C@H](N)CO | inactive | 
CC(=O)N1CCC2(CCN(Cc3ccncc3)CC2)CC1 | inactive | 
Cc1ccc(C(=O)NCCNc2ccc(Cl)cc2[N+](=O)[O-])o1 | 7.94 µM (active) | 
Cc1ccc(CCN2CC(C(=O)NCCCN(C)Cc3ccccc3)CC2=O)cc1 (stereo unspecified) | inactive | 
Nc1nnnn1/N=C\c1ccc(Cl)c([N+](=O)[O-])c1 | 0.2 µM (active) | 
CC(=O)O[C@]1(C)N=NC2(CCCCC2)O1 |  | 5.37% [at 11.4 µM]
CCC(=O)NC(NCC1CCCO1)C(Cl)(Cl)Cl (stereo unspecified) | inactive | 
CC(C)CO/N=C1/C[C@@H](O)[C@@H](O)[C@@H]2[C@@H]3C(=O)N(Cc4ccc5c(c4)OCO5)C(=O)[C@H]3CC[C@@H]12 |  | -22.9% [at 11.4 µM]
CCCC[C@@H]1C[C@H]1C(NC(=O)Cc1ccccc1)c1ccc(-c2ccccc2)cc1 (stereo partly specified) | inactive | 
COc1ccccc1CNc1nc(-c2ccc3c(c2)OCO3)nc2ccccc12 | 3.16 µM (active) | 
CC(C)OC(=O)/C(=C\C=C\c1ccccc1)NC(=O)c1ccccc1 | inactive | 
CCc1cccc2c3c([nH]c12)[C@@](CC)(CC(=O)O)OCC3 |  | -5.37% [at 25.6 µM]
C#CCSc1nnc(-c2cc3c(C(F)(F)F)nn(C)c3s2)n1C | inactive | 

Structure (SMILES) | AC50 | activity, negative = inhibition
CC1(C)CC(=O)c2cnc(N)nc2C1 | inactive | 
O=C(O)/C=C\C(=O)N1Cc2cc3ccccc3nc2C1 |  | 21.9% [at 11.4 µM]
Cc1ccc(NC(=S)N2CCN(C(=O)C3CCCO3)CC2)c(C)c1 (stereo unspecified) | inactive | 
Nc1n[nH]c2ccccc12 |  | -23.5% [at 11.4 µM]
Nc1ccc(Oc2ccc3nc(-c4ccccc4)c(-c4ccc([N+](=O)[O-])cc4)nc3c2)cc1 | 3.55 µM (active) | 
FC(F)(F)c1cccc(NC(=S)Nc2ccc(Cl)cc2Cl)c1 | 0.282 µM (active) | 
O=C(Oc1ccccc1)N1CCC2(CC1)CCN(c1ncccn1)CC2 | inactive | 
COC(=O)c1cccc(NC(=O)CCCOc2ccccc2)c1 | 2.24 µM (active) | 
CCc1ccc(/C=C\C(=O)N2CCc3ccccc3C2)cc1 | 4.47 µM (active) | 
CC(C)(C)NC[C@@H](O)COc1ccccc1C1CCCC1 | inactive | 
CCC1(c2ccccc2)C(=O)NCNC1=O | inactive | 
COc1cccc(Nc2ncc3nc(-c4cccs4)c(=O)n(CCC#N)c3n2)c1 | inactive | 
O=c1cnc2cnc(Oc3ccccc3)nc2n1CCc1ccccc1 | 6.31 µM (active) | 
CCCOc1ccc(N2C(=O)CC(S/C(N)=N/N=C(\C)c3cccs3)C2=O)cc1 (stereo unspecified) | 6.31 µM (active) | 
Cc1nn2c(C)nc3sc4c(c3c2nc1=O)CC(C)(C)OC4 | inactive | 
COCCn1c(=O)c(-c2cc(F)cc(F)c2)nc2cnc(Oc3cccc(Cl)c3)nc21 | inactive | 
CC(=O)OC[C@@H]1O[C@@H](O/N=C2/C[C@@H](O)[C@@H](O)[C@@H]3[C@@H]4C(=O)N([C@@H](C)c5ccccc5)C(=O)[C@H]4CC[C@@H]23)[C@H](OC(C)=O)[C@H](OC(C)=O)[C@@H]1OC(C)=O |  | 23% [at 11.4 µM]
O=C(Cc1cccs1)N1CCC(c2nc3c(nnn3Cc3ccccc3Cl)c(=O)[nH]2)CC1 | 2 µM (active) | 
O=C(N/N=C/c1ccc(OCc2ccccc2)cc1)c1cccs1 | 2.51 µM (active) | 
Cc1noc(C)c1-c1nccc(N(C)Cc2ccco2)n1 | 1 µM (active) | 
NC(=S)NCCC[C@@H](N)C(=O)O | inactive | 
CCCCOC(=O)Nc1ccc(C)c(Cl)c1 | 2 µM (active) | 
COCCn1c(=O)c(C)nc2cnc(Nc3cccc(OC)c3)nc21 | inactive | 

Structure (SMILES) | AC50 | activity, negative = inhibition
N=C(N)SCCc1ccc(OCc2ccc([N+](=O)[O-])cc2)cc1 | inactive | 
Cc1ccc2c(c1)N(CC(=O)NCc1cccs1)C(=O)C(C)O2 (stereo unspecified) | 2.51 µM (active) | 
CN(C)c1ncc2nc(-c3cccs3)c(=O)n(C[C@H]3CCCO3)c2n1 | inactive | 
O=C(Nc1ccccc1)c1cc(-c2ccccc2Cl)no1 | 2.82 µM (active) | 
O/N=C/c1cc(Cl)ccc1OCc1cccc2ccccc12 | 1.58 µM (active) | 
C[C@@H](CN(C)C)CN1c2ccccc2CCc2ccccc21 | inactive | 
Cc1c(C)n(C)c2ccc(C(=O)Nc3cccc4ccccc34)cc12 | 3.55 µM (active) | 
COc1ccc(S(=O)(=O)N2CCCN(CCC(=O)Nc3cccc(C(F)(F)F)c3)CC2)cc1 | 2.51 µM (active) | 
N#Cc1ccc(CN2CCC3(CC2)CCN(C(=O)c2cc(C(F)(F)F)cc(C(F)(F)F)c2)CC3)cc1 | inactive | 
COC(=O)c1ccc(C2C(Oc3ccccc3)C(=O)N2CCc2ccc(OC)c(OC)c2)cc1 (stereo unspecified) | 1.58 µM (active) | 
Cc1ccc(C(=O)C(OC(=O)COc2ccccc2C)c2ccccc2)cc1 (stereo unspecified) | 7.08 µM (active) | 
CCCC[C@H]1C[C@@H]1[C@@H]1N(P(=O)(c2ccccc2)c2ccccc2)C[C@@](O)(c2ccccc2)CC12CC2 | inactive | 
CN(C)C(=O)c1ccc(-c2ccc3ncnc(Nc4ccccc4)c3c2)cc1 | inactive | 
N=C(c1ccc2ccccc2c1)c1ccccc1Cc1ccccc1 | 3.98 µM (active) | 
CCCCCn1c(CN2CCN(c3cc(Cl)ccc3C)CC2)nc2c1c(=O)[nH]c(=O)n2C | 3.55 µM (active) | 
OC(COCc1ccccc1)Cn1cnc2ccccc21 (stereo unspecified) | 14.1 µM (active) | 
CC(=O)Nc1nc(NC(C)=O)c2[nH]c(CO)nc2n1 |  | 4.22% [at 11.4 µM]
Cc1noc(N)c1C(=O)Nc1ccc(F)cc1 | inactive | 
Cc1nn(C(=O)c2ccco2)c(C)c1Sc1ccccc1 | 6.31 µM (active) | 
COc1ccc(C(=O)Nc2ccc3c(c2)nc(CN2CCN(C(C)=O)CC2)n3C)cc1 | inactive | 
CCNc1ncc2ncc(=O)n(Cc3ccc(F)cc3)c2n1 | 15.8 µM (active) | 
CN(CCOc1ccc(C[C@H](Nc2ccccc2C(=O)c2ccccc2)C(=O)O)cc1)c1ccccn1 | 3.98 µM (active) | 
CCOC(=O)N1CCN(c2c(-c3ccccc3)c3cc(Cl)ccc3[nH]c2=O)CC1 | 3.16 µM (active) | 

Structure (SMILES) | AC50 | activity, negative = inhibition
COc1ccc2nc(C)cc(SCC(=O)Nc3c(C)cc(C)cc3C)c2c1 | 2.51 µM (active) | 
CCOc1ccc(N2C(=O)/C(=C/c3cccs3)N(CC(=O)OC)C2=S)cc1 | inactive | 
COc1cccc(CNc2ccc(F)c(Cl)c2)c1O | 3.16 µM (active) | 
NCCSC[C@H](N)C(=O)O |  | -6.06% [at 11.4 µM]
COc1ccc(Oc2ncc3nc(-c4cccc(C#N)c4)c(=O)n(Cc4cccc(OC)c4)c3n2)cc1 | inactive | 
COc1ncc2nc(-c3cn(C)c4ccccc34)c(=O)n(-c3ccccc3)c2n1 | inactive | 
Clc1ccc(-c2nnc(CCc3ccccc3)o2)c(Cl)c1 | 1.41 µM (active) | 
CC(C)(C)n1nnnc1C(c1cccnc1)N(Cc1ccccc1)Cc1ccco1 (stereo unspecified) | 11.2 µM (active) | 
CCc1cc2c(nc1CC)CCN(CC/C(C)=N/O[C@@H](C)c1cn([C@H](CO)Cc3ccccc3)nn1)C2 |  | -17.2% [at 11.4 µM] and -16.8% [at 11.4 µM]
COc1ccc2[nH]cc(CCNc3nc(-c4ccccc4OC)nc4ccccc34)c2c1 | 5.01 µM (active) | 
Cc1cccc(C)c1NC(=S)NC(=O)CCc1ccccc1 | 3.55 µM (active) | 
c1ccc(CCc2cccnc2)nc1 |  | -11.1% [at 11.4 µM]
CCN1C(=O)[C@H]2[C@H]3[C@H](O)[C@H](O)C/C(=N/OC[C@@H](O)COCc4ccco4)[C@H]3CC[C@@H]2C1=O |  | -33.5% [at 11.4 µM]
C=CCNS(=O)(=O)c1cccc2cc(C(=O)O)c(O)cc12 | inactive | 
COc1ccccc1CCn1c(=O)c(-c2ccc(F)c(F)c2)nc2cncnc21 | 1.26 µM (active) | 
N#CCCn1c(=O)c(-c2cccs2)nc2cnc(Oc3cccc(Cl)c3)nc21 | inactive | 
CN(C)C(=O)c1ccc(-c2ccc3ncnc(N(C)C)c3c2)cc1 | inactive | 
COc1cccc(/C(O)=C2/C(=O)C(=O)N(c3cc(C)on3)C2c2cccs2)c1 (stereo unspecified) | inactive | 
CCCCOc1ccc(C(=O)N/C(=C\c2ccc(OC)cc2)C(=O)OCc2ccco2)cc1 | 3.98 µM (active) | 
COCCn1c(=O)c(C)nc2cnc(N3CCN(C)CC3)nc21 | inactive | 
O=C(CCNC(=O)Cn1cnc2ccccc2c1=O)NCC1COc2ccccc2O1 (stereo unspecified) | 28.2 µM (active) | 
CCCCCCCCC(=O)NCc1cc(OC)c(O)cc1I | inactive | 
